For 17 molecules, Potency results are on record in PubChem BioAssay (NCATS).

“And” between values parts separate entries of the source, which are not always exact repeats. Equal values may be shown once. Results filed as inconclusive are left out. The source made the active and inactive calls. The call rests on the fitted dose curve; in most records, active means well fitted curve in the direction sought with a large enough effect; inconclusive means small, poorly fitted or top-dose-only effect, or another doubt; inactive means no such curve, though single readings can be large; an effect the other way counts as inactive or inconclusive.

The nature of test [1]: P-glycoprotein substrates identified in KB-8-5-11 adenocarcinoma cell line, qHTS therapeutic library screen (AID 1346987). Further: nearly all actives have a fitted effect of over 65% in size. Further: potency means the concentration at half of the fitted maximal effect. The method in brief:
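Compounds are pinned in dose-response onto KB-8-5-11 cells (500 cells/well, colchicine-free medium) and left 72 h at 37 degree C. CellTiter-Glo luminescence then yields AC50 values.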
For orientation: In qHTS, concentration-response curves come from the screen itself.

A short description of test [2]: NS1 protein of Zika virus - qHTS assay to identify small molecule inhibitors in human HEK 293 cells (AID 1347053). Further: nearly all actives have a fitted effect of over 55% in size. Further: potency means the concentration at half of the fitted maximal effect. Summed up:
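Read-out is a two-antibody TR-FRET for ZIKV NS1, normalized between uninfected cells and infected cells. Compound added 1 h before MR766 infection at MOI 0.5; human HEK 293 cells incubated 24 h, 37 C.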

Test [3] is described as follows: qHTS of pediatric cancer cell lines to identify multiple opportunities for drug repurposing: Primary screen for TC32 cells (AID 1347089). Further: nearly all actives have a fitted effect of over 60% in size. Further: potency means the concentration at half of the fitted maximal effect. Summed up:
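Luminescent CellTiter-Glo read-out of metabolically active TC32 cells after 48 h compound exposure. Primary: MIPE 11-point, 0.78 nM–46 µM; NPC 8-point, 0.59 nM–46 µM. Confirmatory: 11-point dilutions.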

Test [4] is described as follows: qHTS of pediatric cancer cell lines to identify multiple opportunities for drug repurposing: Primary screen for SJ-GBM2 cells (AID 1347091). Further: potency means the concentration at half of the fitted maximal effect. Summed up:
(§1)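 Cell viability, CellTiter-Glo luminescence; 500-1,000 cells/well, 8- or 11-point titration, 48 h compound exposure at 37 degrees C, 5% CO2. Controls: DMSO neutral, bortezomib 2.3 µM final as positive.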

The nature of test [5]: qHTS of pediatric cancer cell lines to identify multiple opportunities for drug repurposing: Primary screen for SK-N-MC cells (AID 1347093). Further: potency means the concentration at half of the fitted maximal effect. The method in brief:
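Metabolically active cells were quantified by ATP-dependent luminescence (CellTiter-Glo, 15 min at room temperature) following 48 h treatment. Cells had been plated at 500-1,000 per well and settled for 5 h beforehand.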

Test [6] is described as follows: qHTS of pediatric cancer cell lines to identify multiple opportunities for drug repurposing: Primary screen for BT-37 cells (AID 1347094). Further: potency means the concentration at half of the fitted maximal effect. Summed up:
(§2)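 Viability was measured as metabolically active cells after 48 hours of treatment, read by CellTiter-Glo luminescence. Compounds were tested at multiple final concentrations, giving concentration-response curves.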

Test [7] can be described thus: qHTS of pediatric cancer cell lines to identify multiple opportunities for drug repurposing: Primary screen for NB-EBc1 cells (AID 1347095). Further: potency means the concentration at half of the fitted maximal effect. The method in brief: as §2
Test [8] can be described thus: qHTS of pediatric cancer cell lines to identify multiple opportunities for drug repurposing: Primary screen for U-2 OS cells (AID 1347096). Further: nearly all actives have a fitted effect of over 50% in size. Summed up:
(§3)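 Cells (500-1,000/well) rested 5 h, then received compounds for 48 h; metabolically active cells were measured by CellTiter-Glo luminescence. Final concentrations spanned up to 46 µM (MIPE, 11-point) or 0.59 nM-46 µM (NPC, 8-point) in primary screens, 11-point in follow-ups.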

The nature of test [9]: qHTS of pediatric cancer cell lines to identify multiple opportunities for drug repurposing: Primary screen for Saos-2 cells (AID 1347097). Further: nearly all actives have a fitted effect of over 40% in size. Further: potency means the concentration at half of the fitted maximal effect. The method in brief:
as §2

A short description of test [10]: qHTS of pediatric cancer cell lines to identify multiple opportunities for drug repurposing: Primary screen for NB1643 cells (AID 1347099). Further: nearly all actives have a fitted effect of over 50% in size. Further: potency means the concentration at half of the fitted maximal effect. The method in brief:
as §2

Test [11] in a line: qHTS of pediatric cancer cell lines to identify multiple opportunities for drug repurposing: Primary screen for A673 cells (AID 1347092). Further: nearly all actives have a fitted effect of over 45% in size. Further: potency means the concentration at half of the fitted maximal effect. Summed up:
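A673 cells (500-1,000 cells/well in growth media) were pre-incubated 5 h at 37 degrees C, then exposed to compounds for 48 h. Viability was read as CellTiter-Glo luminescence; concentration-response curves came directly from the primary screen.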

A short description of test [12]: qHTS of pediatric cancer cell lines to identify multiple opportunities for drug repurposing: Primary screen for SK-N-SH cells (AID 1347098). Further: nearly all actives have a fitted effect of over 65% in size. Further: potency means the concentration at half of the fitted maximal effect. The method in brief: as §3
A short description of test [13]: qHTS of pediatric cancer cell lines to identify multiple opportunities for drug repurposing: Primary screen for DAOY cells (AID 1347090). Further: potency means the concentration at half of the fitted maximal effect; nearly all actives have a fitted effect of over 55% in size. The method in brief: as §1

As to `CC(C)=CC[C@@H](O)C1=CC(=O)c2c(O)ccc(O)c2C1=O`, the Potency entry in [1], in test [2], in [3] and in test [8] was “inactive” in each case. For the same molecule, the Potency is 1.05 µM (active) in [4]; 1.05 µM (active) in test [5]; 13.7 µM (active) in test [6]; 0.743 µM (active) in [7]; 18.7 µM (active) in [9]; 3.32 µM (active) in test [10].
As to `C[C@@H]1CCN(C(=O)CC#N)C[C@H]1N(C)c1ncnc2[nH]ccc12`, the Potency entry in test [1], in test [2], in test [3], in test [4], in test [5] and in test [6] was “inactive” each time. The Potency result in test [7], in [8] and in test [9] was “inactive” in each case.
`O=C(OCC#CCSc1nnc(-c2cccc3ccccc23)o1)c1cc2ccccc2s1`: the Potency entry in [1], in test [2], in test [3], in [4], in test [11] and in test [5] was “inactive” throughout. Further, the Potency result in test [6], in test [8], in test [9] and in test [10] was “inactive” each time.
As to `OC[C@H]1O[C@@H](n2cnc3c2NC=NC[C@@H]3O)C[C@H]1O`, the Potency entry in test [1], in [2], in test [3], in test [4], in test [6] and in [7] was “inactive” each time. In addition, the Potency entry in [8], in test [9] and in [12] was “inactive” in each case.
With `Oc1ccc(C2CCN(c3ccnc4ccccc34)CC2)cc1O`, the Potency result in test [1], in [2], in [3] and in [9] was “inactive” each time. Moreover, in test [7], the Potency is 23.5 µM (active).
As for `CC(C(=O)O)c1ccc(-c2ccccc2)c(F)c1` (centres undefined), the Potency result in test [1], in [2], in test [3], in test [4], in test [7] and in [8] was “inactive” in each case. In addition, the Potency was 14.8 µM (active) in [11], 24.1 µM (active) in test [12] and 26.4 µM (active) in [10].
For `COc1ccc2c3c1OC1C[C@@H](O)C=C[C@@]31CCN(C)C2` (some centres undefined), the Potency entry in test [1], in test [2], in test [3], in [6], in test [8] and in test [9] was “inactive” each time.
On to `NC(CO)(CO)CCc1ccc(Sc2cccc(OCc3ccccc3)c2)cc1Cl`, for which the Potency in test [1] is 20.9 µM (active); in test [2] it was 9.35 µM (active); in test [13], 23.5 µM (active); in test [4] it was 18.7 µM (active); in [11] it was 14.8 µM (active); in test [5], 2.64 µM (active). Moreover, the Potency in test [6] is 19.3 µM (active); in test [7], 1.87 µM (active); in [9], 29.6 µM (active); in test [10] it was 16.6 µM (active).
Consider `COC[C@@H](c1ccc(C(F)(F)F)cc1)N1CCN(C2(C)CCN(C(=O)c3c(C)ncnc3C)CC2)C[C@H]1C`, for which the Potency entry in test [1], in [2], in test [3], in test [6], in [7] and in test [8] was “inactive” throughout. For the same molecule, the Potency result in test [9] is “inactive”. In addition, the Potency was 3.32 µM (active) in [5] and 5.41 µM (active) in [12].
Regarding `O=C(CCc1ccc(O)cc1)c1c(O)cc(O)cc1O[C@@H]1O[C@H](CO)[C@H](O)[C@H](O)[C@H]1O`, the Potency result in test [1], in test [2], in test [3], in test [4], in test [11] and in test [6] was “inactive” in each case. For the same molecule, the Potency result in [7], in test [8], in [9] and in test [12] was “inactive” each time. Further, the Potency in test [10] is 26.4 µM (active).
As to `O=C1c2c(O)cc(O)cc2O[C@H](c2cc(O)c(O)c(O)c2)[C@H]1O`, the Potency result in test [1], in [2], in [3] and in [8] was “inactive” throughout. Further, the Potency in [5] was 4.18 µM (active); in test [9], 23.5 µM (active).
As to `CCC(CC)[C@H](NC(C)=O)[C@@H]1[C@H](O)[C@@H](C(=O)O)C[C@@H]1N=C(N)N`, the Potency entry in [1], in test [2], in [3], in test [4], in test [5] and in test [6] was “inactive” in each case. Also, the Potency result in test [7] and in [9] was “inactive” in each case.
Turning to `CCOc1ccc(Nc2nc(-c3c(C)nc4ccccn34)cs2)cc1`, the Potency in test [1] is 1 nM (active) and 36.6 nM (active); in [3] it was 0.165 µM (active); in [11] it was 0.003 µM (active); in [5], 0.0047 µM (active). Also, the Potency entry in test [2], in [9], in test [12] and in test [10] was “inactive” throughout.
As to `Cc1nnc(C(C)C)n1C1C[C@H]2CC[C@@H](C1)N2CC[C@H](NC(=O)C1CCC(F)(F)CC1)c1ccccc1` (some centres undefined), the Potency entry in [1], in test [2], in test [3], in [6], in test [7] and in [8] was “inactive” in each case. Besides, the Potency entry in test [9] and in test [12] was “inactive” each time. Besides, the figures for the Potency in test [11], in test [5] and in test [10] were 14.8 µM (active), 4.18 µM (active) and 18.7 µM (active), respectively.
With `O=C1NC(=O)C(=Cc2ccc3nccnc3c2)S1`, the Potency result in test [1], in test [2], in test [3] and in test [8] was “inactive” in each case. The Potency in [5] was 2.29 µM (active); in [7], 4.57 µM (active); in test [9], 8.12 µM (active); in test [10], 7.24 µM (active).
Take `CC(=O)Nc1ccc([C@H](C)C(=O)Nc2ncc(C(C)C)s2)cc1`: the Potency in test [1] is 3.72 µM (active) and 3.66 µM (active); in test [2], 3.72 µM (active); in [3], 16.5 µM (active); in [4], 0.743 µM (active); in [5], 0.332 µM (active); in [6] it was 4.32 µM (active). The Potency was 2.35 µM (active) in test [7], 4.18 µM (active) in test [9] and 4.82 µM (active) in test [12].
Take `O=C1NC(=O)C(=Cc2ccc(-c3ccc(F)cc3)o2)S1`: the Potency entry in [1], in test [2], in [3], in test [4] and in test [8] was “inactive” in each case. For the same molecule, in test [10], the Potency is 18.7 µM (active).
